Data published in the supplement of paper PMC3545927.
The other results are listed elsewhere or left out. How many sequences the whole screen found active is unknown.

B1: HC2183 (peptide)
chain: CAEVATSTWVAGNASASA
B2: HC2542 (peptide)
chain: CASTPCSQHLAGNASASA
B3: HC978 (peptide)
chain: CAITLTHPVTAGNASASA
B4: HC2160 (peptide)
chain: CACVVTSTWVAGNASASA
B5: DV2 (peptide)
chain: CARERKAGCKAGNASASA
B6: HC17 (peptide)
chain: CAMEEYSQHLAGNASASA
B7: HC918 (peptide)
chain: CASVLCECYDAGNASASA
B8: FS-3166 (peptide)
chain: CARRKRHSEHAGNASASA
B9: FS-2340 (peptide)
chain: CARKARSYIKAGNASASA
B10: FS-2685 (peptide)
chain: CARKARMLYQAGNASASA
B11: FS-3157 (peptide)
chain: CARKARIISQAGNASASA
B12: HC1516 (peptide)
chain: CANTLTCYIKAGNASASA
B13: HC1427 (peptide)
chain: CARKAVTHINAGNASASA
B14: FS-2296 (peptide)
chain: CARRKRKKEVAGNASASA
B15: FS-1780 (peptide)
chain: CARRKRYISQAGNASASA
B16: HC1476 (peptide)
chain: CAKKTPMGFSAGNASASA
B17: HC1675 (peptide)
chain: CAHEECSQHLAGNASASA
B18: HC99 (peptide)
chain: CAVVCQSMSYAGNASASA
B19: FS-471 (peptide)
chain: CAPCCRQRREAGNASASA
B20: FS-441 (peptide)
chain: CAHVQRQRREAGNASASA
B21: HC1217 (peptide)
chain: CAPCQVPSPEAGNASASA
B22: HC1468 (peptide)
chain: CAYSPGQRVEAGNASASA
B23: HC626 (peptide)
chain: CAGHYVQMVIAGNASASA
B24: HC2191 (peptide)
chain: CAEVDTSTWVAGNASASA
B25: HC773 (peptide)
chain: CAVAHLHAPTAGNASASA
B26: FS-2336 (peptide)
chain: CARHKRSLLRAGNASASA
B27: FS-2335 (peptide)
chain: CARHKRMCQGAGNASASA
B28: FS-2938 (peptide)
chain: CARHKRRSKFAGNASASA
B29: FS-1823 (peptide)
chain: CARHKRKQLPAGNASASA
B30: FS-2678 (peptide)
chain: CARHKRETLKAGNASASA
B31: FS-2159 (peptide)
chain: CARNKRKVFSAGNASASA
B32: FS-1954 (peptide)
chain: CARHKRKVFEAGNASASA
B33: HC1383 (peptide)
chain: CAALSNSLLRAGNASASA
B34: HC1318 (peptide)
chain: CAPLPPPKSPAGNASASA
B35: HC1421 (peptide)
chain: CAFGYGAKDVAGNASASA
B36: HC256 (peptide)
chain: CAAYQVRNSTAGNASASA
B37: HC1099 (peptide)
chain: CAEDLVNLLPAGNASASA
B38: HC2123 (peptide)
chain: CAEAVVCCSMAGNASASA
B39: FS-2675 (peptide)
chain: CARHGRDLYRAGNASASA
B40: FS-2023 (peptide)
chain: CARHKRTIPMAGNASASA
B41: FS-1895 (peptide)
chain: CARHKRVHSGAGNASASA
B42: FS-1824 (peptide)
chain: CARHKRWHFIAGNASASA
B43: FS-2027 (peptide)
chain: CARHYRSNSPAGNASASA
B44: FS-2942 (peptide)
chain: CARHQRTENIAGNASASA
B45: FS-1719 (peptide)
chain: CARHYRWALGAGNASASA
B46: FS-3254 (peptide)
chain: CARHKRIPPEAGNASASA
B47: FS-2557 (peptide)
chain: CARHYRNVFHAGNASASA
B48: FS-2143 (peptide)
chain: CARHKRVGTLAGNASASA

Target: furin, P09958
Experiment: furin cleavage Z-score vs untreated control; higher = more cleavage, active = 3.5 or more, inactive = 1 or less, 8 variable residues between constant flanks
Outline: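 Furin-free reactions served as the baseline for the cleavage Z-score, which is the log read count lowess-adjusted and scaled by median absolute deviation. Counts came from released DNA, adapter-tagged by PCR and sequenced. Purified furin had cut 8-mer peptides fused to a cDNA oligonucleotide on magnetic beads during 7.5, 15 or 30 min at 1:10 enzyme:substrate.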
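Note: purified furin at 1:10 enzyme:substrate in 50 mM HEPES pH 7.5.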

Sequence of furin, P09958 (P09958 whole entry): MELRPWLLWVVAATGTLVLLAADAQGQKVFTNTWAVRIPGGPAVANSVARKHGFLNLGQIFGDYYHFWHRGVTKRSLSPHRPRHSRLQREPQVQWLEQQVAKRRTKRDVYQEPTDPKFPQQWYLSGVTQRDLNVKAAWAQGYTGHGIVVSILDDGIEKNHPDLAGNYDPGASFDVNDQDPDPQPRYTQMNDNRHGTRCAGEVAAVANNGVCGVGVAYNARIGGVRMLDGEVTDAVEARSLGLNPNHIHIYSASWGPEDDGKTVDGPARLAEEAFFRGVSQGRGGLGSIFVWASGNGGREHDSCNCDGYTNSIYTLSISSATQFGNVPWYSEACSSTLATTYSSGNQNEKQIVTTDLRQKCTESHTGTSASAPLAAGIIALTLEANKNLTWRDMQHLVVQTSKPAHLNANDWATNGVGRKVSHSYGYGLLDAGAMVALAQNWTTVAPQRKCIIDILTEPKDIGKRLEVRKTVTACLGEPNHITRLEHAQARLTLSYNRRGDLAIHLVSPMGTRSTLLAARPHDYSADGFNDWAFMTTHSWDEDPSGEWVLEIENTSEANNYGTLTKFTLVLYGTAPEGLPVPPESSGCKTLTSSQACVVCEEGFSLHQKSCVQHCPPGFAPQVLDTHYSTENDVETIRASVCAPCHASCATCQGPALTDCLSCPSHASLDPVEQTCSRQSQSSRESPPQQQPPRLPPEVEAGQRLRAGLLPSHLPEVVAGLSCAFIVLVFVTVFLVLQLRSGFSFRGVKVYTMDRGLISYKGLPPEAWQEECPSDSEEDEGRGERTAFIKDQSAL

| Sequence | furin cleavage Z-score (7.5 min) | furin cleavage Z-score (15 min) | furin cleavage Z-score (30 min) |
| --- | --- | --- | --- |
| B1 | -1.15 (inactive) | -1.35 (inactive) | -0.393 (inactive) |
| B2 | -0.0132 (inactive) | 0.861 (inactive) | 2.13 |
| B3 | -0.565 (inactive) | -1.36 (inactive) | -0.511 (inactive) |
| B4 | -0.122 (inactive) | 1.54 | -0.488 (inactive) |
| B5 | 0.35 (inactive) | 1.62 | 2.14 |
| B6 | -0.583 (inactive) | 0.186 (inactive) | 0.59 (inactive) |
| B7 | -0.934 (inactive) | -1.47 (inactive) | -0.91 (inactive) |
| B8 | 10.5 (active) | 10.9 (active) | 8.79 (active) |
| B9 | -0.0545 (inactive) | 0.583 (inactive) | 3.72 (active) |
| B10 | 1.39 | 5.49 (active) | 5 (active) |
| B11 | 1.75 | -1.95 (inactive) | -0.675 (inactive) |
| B12 | -0.56 (inactive) | -0.15 (inactive) | -0.828 (inactive) |
| B13 | -0.202 (inactive) | -1.07 (inactive) | 0.0109 (inactive) |
| B14 | 1.16 | -1.15 (inactive) | 1.21 |
| B15 | 6.79 (active) | 7.45 (active) | 9.13 (active) |
| B16 | -0.403 (inactive) | 1.01 | -1.33 (inactive) |
| B17 | -0.578 (inactive) | 0.64 (inactive) | 1.48 |
| B18 | 0.407 (inactive) | 0.993 (inactive) | 0.767 (inactive) |
| B19 | 10.1 (active) | 8.7 (active) | 8.83 (active) |
| B20 | 12.3 (active) | 12.8 (active) | 9.16 (active) |
| B21 | 0.307 (inactive) | -0.147 (inactive) | 0.789 (inactive) |
| B22 | -0.672 (inactive) | 1.68 | -1.81 (inactive) |
| B23 | -0.996 (inactive) | -0.792 (inactive) | 0.151 (inactive) |
| B24 | -0.604 (inactive) | -1.24 (inactive) | 0.933 (inactive) |

| Sequence | furin cleavage Z-score (7.5 min) | furin cleavage Z-score (15 min) | furin cleavage Z-score (30 min) |
| --- | --- | --- | --- |
| B25 | -0.671 (inactive) | -1.87 (inactive) | -0.0272 (inactive) |
| B26 | 3.75 (active) | 5.3 (active) | 6.44 (active) |
| B27 | 1.23 | 0.787 (inactive) | 3.08 |
| B28 | 1.38 | 2.52 | 5.2 (active) |
| B29 | 1.11 | -0.015 (inactive) | 2.17 |
| B30 | 8.31 (active) | 10.5 (active) | 9.25 (active) |
| B31 | 0.528 (inactive) | 1.39 | 3.14 |
| B32 | 0.591 (inactive) | 1.75 | 4.34 (active) |
| B33 | -1.04 (inactive) | 0.165 (inactive) | 0.485 (inactive) |
| B34 | -0.389 (inactive) | 0.488 (inactive) | -0.355 (inactive) |
| B35 | 0.651 (inactive) | 1.8 | 1.24 |
| B36 | -0.996 (inactive) | -1.12 (inactive) | -0.888 (inactive) |
| B37 | 0.711 (inactive) | 1.96 | 0.196 (inactive) |
| B38 | -0.484 (inactive) | 0.759 (inactive) | 0.473 (inactive) |
| B39 | 1.82 | 4.66 (active) | 6.11 (active) |
| B40 | 6.33 (active) | 8.53 (active) | 8.43 (active) |
| B41 | -1.2 (inactive) | -0.376 (inactive) | -0.241 (inactive) |
| B42 | 2.19 | 2.25 | 4.89 (active) |
| B43 | 1.06 | -1.02 (inactive) | -0.217 (inactive) |
| B44 | -1.07 (inactive) | -2.42 (inactive) | -0.236 (inactive) |
| B45 | -0.124 (inactive) | 3.28 | 3.44 |
| B46 | 0.983 (inactive) | 0.356 (inactive) | 0.464 (inactive) |
| B47 | 1.27 | 2.18 | 5.01 (active) |
| B48 | 0.0898 (inactive) | 0.0513 (inactive) | 2.38 |
